# High-throughput results from PubChem.
# USP10 block: human USP10 deubiquitinase inhibition; Q14694; purified USP10, Ub-rhodamine fluorescence, 60 min; inhibition, % at 20 µM; actives 1.1% (n = 47,000); AID 1645856
# USP7 block: human USP7 deubiquitinase inhibition; actives 0.3% (n = 47,000); inhibition, % at 20 µM; Q93009; purified USP7, Ub-rhodamine cleavage fluorescence
# USP8 inh: blocks human USP8 ubiquitin-rhodamine cleavage | purified USP8, Ub-rhodamine cleavage fluorescence, 30 min | inhibition, % at 20 µM | AID 1645853 | actives 4.2% (n = 47,000) | P40818
# UCHL1 block: blocks human UCHL1 ubiquitin-rhodamine cleavage | P09936 | purified UCHL1, Ub-rhodamine cleavage fluorescence | inhibition, % at 20 µM | actives 0.2% (n = 47,000) | AID 1645859
# Target sequence (P09936 whole entry, looked up): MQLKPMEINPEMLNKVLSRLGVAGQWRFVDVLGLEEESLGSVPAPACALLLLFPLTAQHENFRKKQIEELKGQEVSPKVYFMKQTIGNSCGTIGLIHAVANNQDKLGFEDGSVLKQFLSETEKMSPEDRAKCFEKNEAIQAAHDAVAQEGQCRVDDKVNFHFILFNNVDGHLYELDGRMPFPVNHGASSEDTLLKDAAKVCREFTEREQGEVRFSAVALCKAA
# * = called active by the depositor; nt = not tested or not shown. A selection: hits, their analogues and other compounds. The true share with any hit is near 5%. Rule as the data show it: active = inhibition above about 30%; inactive = the rest.
SMILES,USP10 block,USP7 block,USP8 inh,UCHL1 block
COc1ccc(C(=O)[C@@H]2[C@H](C(=O)OC(c3ccccc3)c3ccccc3)N3c4ccccc4C=CC3[C@@]23C(=O)Nc2ccccc23)cc1 (stereo partly specified),-7,-19,45*,-1
COc1cccc(NC(=O)CCC(=O)Nc2ccc3nc(N4CCN(C)CC4)cc(C)c3c2)c1,-10,-2,5,2
O=C(NCC(=O)N1CCC2(CC1)NCCc1[nH]cnc12)c1ccc(-c2ccccc2)cc1,-2,0,49*,0
CCc1ccc2nc(NC(=O)c3ccc(=O)[nH]c3)sc2c1,9,3,-5,0
COc1ccc(OCC(=O)NCCC2=CCCCC2)c([N+](=O)[O-])c1,2,-24,-96,5
N#Cc1ccccc1NC(=O)c1ccc(Cl)c(S(=O)(=O)N2CCCCCC2)c1,9,6,1,6
Cc1cc(C)c(NS(=O)(=O)c2ccc(NC(=O)COc3ccccc3C)cc2)c(C)c1,9,10,15,7
COCC(=O)N1CCC2(C/C=C/Cc3ccccc3OCC(=O)NCCNC2=O)CC1,-1,3,13,1
O=C(/C=C/c1ccc(F)cc1)N1CCCc2ccccc21,4,-31,-4,-2
CCCCCC(=O)C(CCCC)c1oc(=O)c(CCCC)c(O)c1CCCC (stereo unspecified),39*,14,20,10
CC(=O)Nc1ccc(-n2cnc(C(=O)NCc3ccc(F)cc3)c2)nc1,5,5,16,0
Cc1cc(NC(=O)c2cc(-c3cccnc3)n[nH]2)ccc1Br,38*,39*,98*,16
CC(C)(C)n1ncc2c(=O)n(CC(=O)OCc3ccccc3)cnc21,-1,0,-3,1
O=C(COc1cccc2ccc(N3CCC(Cc4ccccc4)CC3)nc12)Nc1cccc(Cl)c1,-6,1,84*,-1
Cn1cnnc1-c1cccc(NC(=O)Nc2cccc3ccccc23)c1,-2,1,70*,1
O=C(Cn1c(=O)n(CC2CCC(C(=O)NC3CCCC3)CC2)c(=O)c2ccccc21)NCCC1=CCCCC1 (stereo unspecified),34*,6,24,2
Cc1occ2c1C(=O)c1c(O)ccc(O)c1C2,89*,99*,84*,97*
O=C(CSc1nc2ccccc2n1S(=O)(=O)c1ccc(Br)cc1)Nc1ccc(Br)cc1F,7,0,14,5
Cc1cc2c3c([nH]c2cc1S(=O)(=O)N1CCCCC1C)CCCC3=O (stereo unspecified),5,-18,11,7
Cc1ccc(Nc2nc(O)c(CC(=O)Nc3ccccc3C)s2)cc1C,36*,12,90*,2
NS(=O)(=O)c1cccc(NS(=O)(=O)c2ccc(/C=C/C(=O)OCC(=O)c3ccc(Br)cc3)cc2)c1,41*,14,6,5
COc1ccc(Cc2nnc(NC(C)c3ccccc3)[nH]c2=O)cc1 (stereo unspecified),31*,15,67*,4
O=C(Cn1c(=O)[nH]c2c(-c3ccccc3)c[nH]c2c1=O)NCc1ccccc1Cl,0,15,41*,-8
O=c1c(Nc2ccc(F)c(F)c2)nc2ccncc2n1Cc1ccccc1,-10,-8,-145,-5
Cc1ccc(N2CCC(c3cc4c(ncn4C)c(-c4cccnc4)n3)CC2)nn1,-9,-19,-131,-18
SMILES,USP10 block,USP7 block,USP8 inh,UCHL1 block
Cc1ccc2nc(NC(=O)/C=C/c3ccc4c(c3)OCO4)sc2c1,20,16,36*,3
Cc1ccsc1CNCc1ccc(C(=O)O)cc1,-3,-1,-6,-2
NC1=CC(=O)C(Nc2ccccc2O)=CC1=O,9,-8,36*,7
Cc1nn(-c2nc3ccccc3[nH]2)c2c1C(c1cccs1)CC(=O)N2 (stereo unspecified),19,7,38*,5
Cc1ccc(NC(=O)Cn2nc3c4c5c(sc4ncn3c2=O)CCCC5)cc1C,-5,-3,4,-2
COc1ccc(CN2C(=O)N[C@@H](CCC(=O)Nc3cccc(OC)c3)C2=O)cc1,4,4,12,1
Cc1ccc(CNC(=O)CCn2cnc3c(-c4ccccc4)noc3c2=O)cc1,0,-23,-3,0
O=C(Nc1cc(F)c2nc(N3CCOCC3)ccc2c1)C1CCC1,0,-4,78*,3
CC(C)(C)c1cc2nc3c(c(=O)n2[nH]1)CN(Cc1ccc(Br)s1)CC3,12,9,40*,3
N#Cc1ccc(OCC(=O)NC(Cc2ccccc2)c2nc3ccccc3[nH]2)cc1 (stereo unspecified),-2,6,36*,3
Cc1ccc(C2CC(=O)C3=C(C2)Nc2ccccc2N(C(=O)c2ccccc2)C3c2ccc(C)cc2)cc1 (stereo unspecified),3,2,4,0
Cc1ccc(NC(=O)c2cc(-c3ccccn3)nc3c(Cl)cccc23)nc1,-4,24,63*,-6
CCn1c(CN2CCc3ccccc3C2)nc2cc(S(=O)(=O)N(C)C)ccc21,-5,4,79*,0
CC1(c2ncc(CNC(=O)c3ccn[nH]3)cn2)CCCCO1 (stereo unspecified),-2,3,-3,0
O=C(Cn1c(COc2ccccc2)nc2ccccc21)Nc1ccc(N2CCOCC2)cc1,23,11,34*,2
Cc1ccc(-n2c(=O)c3ccc(C(=O)NCc4ccco4)cc3n(CC(=O)NCCC3=CCCCC3)c2=O)cc1,45*,3,43*,-1
Cc1c(OCC(=O)NCc2ccccc2Cl)ccc2c3c(c(=O)oc12)CCC3,23,12,52*,2
CCc1ccc(NC(=O)C2Nc3ccccc3S(=O)(=O)N2)cc1 (stereo unspecified),5,6,2,3
O=C(Cn1cncc(-c2nc(-c3ccccc3)cs2)c1=O)NC1CCCC1,2,5,21,3
O=S(=O)(NCc1cnc(C2CCCCO2)nc1)c1ccccc1F (stereo unspecified),0,1,2,-2
CCCn1c(-c2ccc(CC)cc2)cn2c(-c3ccccc3)c(-c3ccccc3)nc12,4,9,87*,8
CC(C)N1CCn2c(nc3cc(NC(=O)c4cccnc4)ccc32)C1,-12,-6,32*,-8
O=C(COC(=O)c1ccccc1NS(=O)(=O)c1ccc2c(c1)OCCO2)c1ccc([N+](=O)[O-])cc1,15,6,-132,-1
CC(=O)N1CCc2nc(-c3ccccc3)nc(N3CCOCC3)c2C1,0,-1,-3,6
Cc1nc(Nc2ccc(Cl)cn2)sc1C(=O)NC1CCCC1,1,4,31*,-1
SMILES,USP10 block,USP7 block,USP8 inh,UCHL1 block
O=C(CCCCCn1c(=O)[nH]c2ccccc2c1=O)NCc1ccccc1Cl,2,1,28,2
O=C(Nc1ccccc1)c1cc(-c2ccncc2)n[nH]1,3,4,2,3
CCOc1cc(C2c3c(oc4ccccc4c3=O)C(=O)N2c2nc3ccc(C)cc3s2)ccc1O (stereo unspecified),4,7,-1,0
COc1ccc(S(=O)(=O)Nc2ccc3nn(C)cc3c2)cc1,-4,-6,77*,-5
CC(=O)c1ccc(NC(=O)CCn2c(=O)c3cccn3c3ccccc32)cc1,22,6,29,-2
CCOc1ccccc1NC(=O)Nc1ccccc1OCc1cc(=O)n2cccc(C)c2n1,-3,3,-11,0
O=C(NCc1ccc(-c2nc3ncccc3o2)cc1)c1ccccc1,9,8,32*,4
CCc1noc(-c2cccnc2N2CCCN(Cc3ccccc3)CC2)n1,-4,3,-44,4
COc1ccc(Cc2nnc(Nc3ccccc3)[nH]c2=O)cc1,3,4,51*,-1
